Screening results as filed in PubChem.
In the library only some 3% were active in any assay of this set; here they are far more common.
Tau fluor counter – counter-screen for tau fibril formation inhibitors | tau K18 P301L Alexa594 fluorescence, heparin fibrillization | Potency, µM (top dose mostly 57.7 µM), for inactives: at the highest dose activity change, negative = decrease | 0.93% of 280,000 active; further: nearly all actives have a fitted effect of over 55% in size
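Human tau K18 P301L (15 uM unlabeled, 0.24 uM Alexa 594-labeled) in 100 mM sodium acetate pH 7 with 20 uM heparin, 6 hr at 37 C. ThT 30 uM added, 1 hr ambient; Alexa 594 FP and total fluorescence read at 555/632 nm.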
TRb SRC2 PPI – inhibitors of human thyroid hormone receptor beta-SRC2 interaction; P10828; TRbeta-SRC2 peptide binding, fluorescence polarization; receptor liganded with 1 µM T3; Potency, µM (doses to about 106 µM), for inactives: at the highest dose activity change, negative = inhibition, hits mostly inhibitors; 0.065% of 280,000 active; AID 1469;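 further: plate controls were bound peptide for no effect and peptide without receptor for full effect; nearly all actives have a fitted effect of over 50% in size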
Target sequence (P10828 whole entry, looked up): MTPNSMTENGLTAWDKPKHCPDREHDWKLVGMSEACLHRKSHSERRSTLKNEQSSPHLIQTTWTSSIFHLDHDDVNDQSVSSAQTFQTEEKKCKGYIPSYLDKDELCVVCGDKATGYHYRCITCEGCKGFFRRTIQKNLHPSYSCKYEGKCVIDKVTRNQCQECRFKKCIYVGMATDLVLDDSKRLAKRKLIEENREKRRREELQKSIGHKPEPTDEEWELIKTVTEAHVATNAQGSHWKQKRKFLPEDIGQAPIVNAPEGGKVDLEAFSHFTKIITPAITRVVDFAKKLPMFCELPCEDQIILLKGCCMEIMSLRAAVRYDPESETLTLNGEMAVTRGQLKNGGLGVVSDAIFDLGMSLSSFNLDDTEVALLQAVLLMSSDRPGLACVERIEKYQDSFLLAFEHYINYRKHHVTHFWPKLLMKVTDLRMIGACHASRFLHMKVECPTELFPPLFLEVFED
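Polarization signal, normalized between peptide-alone and full complex controls, measured compound effects on T3-liganded human TRb LBD (0.6 uM) binding 20 nM Texas Red SRC2 peptide after 5 hr.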
Tau fibril ThT – blocks human tau fibril formation measured by thioflavin T | recombinant tau K18 P301L, heparin-induced fibrillization, ThT fluorescence | Potency, µM (series often up to 57.4 µM), without a hit: at the top dose activity, negative = inhibition, hits mostly inhibitors | 2.1% of 270,000 active; further: nearly all actives have a fitted effect of over 55% in size
Target sequence (P10636 561-689 P618L limits assumed): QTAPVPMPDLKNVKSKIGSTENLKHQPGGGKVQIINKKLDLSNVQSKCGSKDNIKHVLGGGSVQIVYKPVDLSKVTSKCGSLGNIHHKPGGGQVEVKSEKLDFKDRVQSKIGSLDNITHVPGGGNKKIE
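Using a mix of unlabeled (15 uM) and Alexa 594-labeled (0.24 uM) tau K18 P301L, heparin-triggered fibrillization over 6 hr at 37 C was scored by ThT fluorescence.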
Tau FP inhib – blocks human tau fibril formation measured by polarization | K18 P301L tau heparin fibrillization, Alexa594 FP, 6 h | Potency, µM (titrated, usually from 57.7 µM), for inactives: at the highest dose activity, negative = inhibition, most hits filed as inhibitors | 0.39% of 280,000 active; further: nearly all actives have a fitted effect of over 55% in size
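Compound effects on tau fibrillization are measured by Alexa 594 fluorescence polarization (ex 555, em 632 nm). K18 P301L tau is used at 15 uM with 0.24 uM labeled tracer, and 20 uM heparin induces aggregation over 6 hr at 37 C.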
TR SRC2 fluor cs – counter-screen for TRb-SRC2 inhibitors: fluorescence interference; Potency, µM (top dose mostly 106 µM), for the others: at the highest dose fluorescence change, negative = quenching; TRb/SRC2 Texas Red total fluorescence interference; 0.29% of 280,000 active; active means well fitted curve in either direction with a large enough effect; inconclusive means small, poorly fitted or top-dose-only effect
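Flags fluorescent or light-absorbing compounds by total fluorescence, S + 2P, at 555 nm excitation and 632 nm emission. Mixture: 20 nM Texas Red SRC2 peptide, 0.6 uM human TRb LBD, 1 uM T3, 5% DMSO; compound exposure 5 h at ambient temperature.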
An asterisk follows results filed as active; u = inconclusive; x = no result given; ! = not confirmed by another sample; [ ] = another dose, or the depositor's remark. Unless noted, the call rests on the fitted dose curve; in most records, active means well fitted curve in the direction sought with a large enough effect; inconclusive means small, poorly fitted or top-dose-only effect, or another doubt; inactive means no such curve, though single readings can be large; an effect the other way counts as inactive or inconclusive. Unless noted, on the % scale 0 is the no-effect control and ±100 the full control effect; potency means the concentration at half of the fitted maximal effect.

SMILES	Tau fluor counter	TRb SRC2 PPI	Tau fibril ThT	Tau FP inhib	TR SRC2 fluor cs
COc1ccc(O)c(N)c1	13µM*[quencher]	u	4.5µM*	11µM*	10%
O=C(/C=C\c1ccco1)Nc1ccc(N2CCN(C(=O)c3ccccc3)CC2)cc1	u	5%	11µM*	2%	-4%
c1ccc2c(Cc3c[nH]c4ccccc34)c[nH]c2c1	16µM*![quencher]	-5%	u	u	0%
CCCCN(Cc1cc2ccccc2[nH]c1=O)C(=O)c1cccc(Cl)c1	-9%	-2%	2%	-2%	1%
CC(C)NCC(O)Cn1c2c(c3ccccc31)CCc1c-2cnn1-c1ccccc1 (stereo unspecified)	u	-6%	16µM*	10%	-1%
O=C(Nc1cc(F)ccc1F)N1CCC(CN2CCOCC2)CC1	3%	5%	4%	0%	8%
CN(C)c1ccc(C=Nc2ccc(N(C)C)cc2)cc1	u	50µM*	11µM*	28µM*	u
CCCN1C(=O)/C(=C/c2c(N3CCNC(=O)C3CC(=O)OCC)nc3c(C)cccn3c2=O)SC1=S (stereo unspecified)	3%	8%	13µM*	-12%	3%
O=C(/C=C/c1cccc(Cl)c1)Nc1ncccn1	-3%	-1%	-10%	3%	0%
COc1ccc(N(Cc2cccs2)C(=O)c2ccccc2C)cc1	-14%	-3%	-6%	6%	-6%
COC(=O)C/C=C\[C@@H](C)[C@@H](/C=N\OC[C@@H](C)[C@H](OCc1ccccc1)C(C)C)NS(=O)(=O)c1ccc(C)cc1	-15%[11.6 µM]	1%[11.2 µM]	-8%[11.5 µM]	-4%[11.6 µM]	2%[11.2 µM]
Oc1cccc(/C=N/NC(=S)Nc2cccnc2)c1O	5%	3%	4%	9%	-8%
CS(=O)(=O)c1ccc(Cl)cc1	x	2%[201 µM]	x	x	-1%[201 µM]
O=c1cc(-c2ccccc2)[nH]n1-c1nc2ccccc2[nH]1	u	-11%	25µM*	u	-16%
COC(=O)C1=C(C)N(c2ccc(Cl)cc2)/C(=C/c2ccc(O)cc2)C1=O	-2%	-3%	u	4%	-1%
CC[n+]1c(/C=C/N(C)c2ccccc2)oc2ccc(Cl)cc21	1%	9%	4%	9%	2%
Cc1ccc2oc(=O)n(CCNC(=O)Nc3ccccc3Cl)c2c1	-20%	-3%	-14%	0%	0%
CC(C)=CCc1c(O)ccc2c1OC(c1ccc(O)c(O)c1)CC2=O (stereo unspecified)	u	-3%	u	u	-3%
Cc1cc(C)n2[nH]c(=O)c(N=Nc3ccccc3)c2n1	1%	-10%	u	4%	-15%
O=c1nc(/C=C/c2ccc(-c3ccc(F)cc3)o2)cc(C(F)(F)F)[nH]1	-16%	3%	16µM*	-7%	8%
COc1cccc(NC(=O)CSC2=Nc3ccccc3C3=NC(CC(=O)NCCc4ccccc4)C(=O)N23)c1 (stereo unspecified)	2%	-3%	6%	10%	u
Oc1ccc(/C=N/NC(=S)Nc2cccnc2)c(O)c1O	11µM*[quencher]	-4%	1.6µM*	2µM*	u
Cc1noc(C)c1-c1ccc2ncnc(NCc3ccccc3C(F)(F)F)c2c1	x	3%	x	x	-2%
Cc1ccc(NC(=O)CCCCCCCCCCC2COCCO2)c(C)c1 (stereo unspecified)	-4%	u	5%	2%	0.025µM*[quencher]
CC(=O)OCCNc1cc(SCc2ccco2)c2nonc2c1[N+](=O)[O-]	7.9µM*[quencher]	-6%	7.1µM*	u	-17%
SMILES	Tau fluor counter	TRb SRC2 PPI	Tau fibril ThT	Tau FP inhib	TR SRC2 fluor cs
CCCn1cc(S(=O)(=O)c2cc(C)ccc2C)c(=O)c2cc(F)c(N3CCOCC3)cc21	1%	u	-5%	11%	25µM*[quencher]
CCOC(=O)c1sc2nc3c(SCC(=O)O)cc(C(=O)c4cc(F)ccc4O)cn3c(=O)c2c1C	-10%	30%	13µM*	-9%	-22%
CC1=C(C#N)C(=O)N(C2CCS(=O)(=O)C2)C(=O)/C1=C\c1ccc(C)o1 (stereo unspecified)	u	5%	22µM*	u	0%
O=C1c2ccccc2C(=O)C1c1ccnc2ccccc12	-7%	6%	1.8µM*	-4%	-4%
COc1cc(OC)c(NC(=O)CCn2cccn2)cc1Cl	-3%	-4%	-2%	2%	-2%
CC(=O)Nc1ccc(NC(=O)Cn2cc3c(n2)CCCCC3)cc1	-5%	5%	-1%	1%	-3%
COc1ccccc1Nc1cc(C(=O)NC2CCC(C)CC2)c2ccccc2n1 (stereo unspecified)	-12%	-5%	6%	-1%	1%
COc1ccc(C2=Nc3ccccc3NC(c3cccs3)=N2)cc1	u	-7%	u	1%	-1%
Cc1[nH][nH]c(=O)c1C(c1ccc(-c2cccc(Cl)c2)o1)c1c(C)[nH][nH]c1=O	u	u	x	u	-2%
CCCCCC(=O)Nc1nc(C)c(-c2csc(Nc3ccc(Cl)cc3)n2)s1	10µM*[quencher]	-5%	11µM*	8%	2%
c1csc(C2Nc3cccc4cccc(c34)N2)c1	16µM*[quencher]	0%	11µM*	u	-18%
NC(C(=O)NC1C(=O)N2C(C(=O)O)=C(Cl)CSC12)c1ccccc1 (stereo unspecified)	-20%	0%	14µM*	u	-3%
Cn1cccc1/C=C1\SC(=Nc2ccccc2)NC1=O	u	1%	13µM*	1%	-1%
c1ccc(N2CCN(c3nnnn3-c3ccccc3)CC2)cc1	-3%	12%	-5%	1%	0%
O=C1/C(=C/c2ccc(O)c(O)c2)Oc2cc(O)ccc21	u	-2%	14µM*	4%	-15%
CCOc1ccc(-n2c(C)nc3cc(C(=O)NCc4ccc(C)cc4)ccc32)cc1	-5%	4%	-3%	11%	0%
Cc1[nH][nH]c(=O)c1C(c1ccc(-c2ccc(Cl)cc2Cl)o1)c1c(C)[nH][nH]c1=O	-28%	u	11µM*	u	-8%
CCCn1ccc2c(OCC(=O)Nc3cc(C)ccc3C)cccc2c1=O	-21%	-2%	-26%	-4%	2%
Oc1ccccc1-c1nc(/C=C/c2ccccc2)nn1-c1ccccc1	u	0%	-12%	-17%	-9%
O=C(NCc1ccco1)C1CCN(C(=O)N2CCOc3ccc(Cl)cc32)CC1	u	-2%	20µM*	u	4%
